Numbering of substitutions follows the chain as printed.
What was measured:
Assay in all cases: HT-SELEX; high values mean tight binding
Conditions in all cases: protein: recombinant; vector His6-GST; dsDNA, one strand shown
SALL4 ZFC4 WT (HT-SELEX) = biological target: T1, SALL4 ZFC4 WT (HT-SELEX) (Mus musculus, UniProt Q8BX22 870-940)
T1 sequence: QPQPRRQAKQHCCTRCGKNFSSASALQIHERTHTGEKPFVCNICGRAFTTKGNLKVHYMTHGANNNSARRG
Procedure, shortened: (§1)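 Purified recombinant mouse SALL4 zinc finger cluster 4 (residues 870–940, 1 µg) was incubated with library DNA (1.5 µg first cycle, 200 ng later) in 100 µl of 10 mM Tris–HCl pH 7.5, 50 mM NaCl, poly(dI-dC) and DTT for 10 min at room temperature, with Ni2+ bead capture and reselection for up to 6 cycles in triplicate. MiSeq reads were scanned for 6-mers. Binding signal is each canonical k-mer's read fraction as fold change relative to the initial random library.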

[1] = biological target: T2, SALL4 ZFC4 R900W (HT-SELEX) (Mus musculus, UniProt Q8BX22 870-940, R900W)
T2 sequence: T1 sequence with R31W
Procedure, shortened: as §1

[2] = biological target: T3, SALL4 ZFC4 G921D (HT-SELEX) (Mus musculus, UniProt Q8BX22 870-940, G921D)
T3 sequence: T1 sequence with G52D
Procedure, shortened: as §1

Sequence	binding signal (SALL4 ZFC4 WT (HT-SELEX))	binding signal [1]	binding signal [2]
AAGGGT	0.858 ± 0.0423 fold-change vs cycle 0	1.01 ± 0.023 fold-change vs cycle 0	–
CTCTTC	1.02 ± 0.0449 fold-change vs cycle 0	1.24 ± 0.0397 fold-change vs cycle 0	–
GATCAA	1.21 ± 0.0612 fold-change vs cycle 0	1.36 ± 0.014 fold-change vs cycle 0	–
GACAGA	0.725 ± 0.0509 fold-change vs cycle 0	0.826 ± 0.0442 fold-change vs cycle 0	0.903 ± 0.00925 fold-change vs cycle 0
GAAAAC	1.08 ± 0.0562 fold-change vs cycle 0	1.19 ± 0.062 fold-change vs cycle 0	–
AAGATG	1.395 ± 0.00326 fold-change vs cycle 0	1.5 ± 0.0687 fold-change vs cycle 0	–
GAGGAA	0.874 ± 0.0788 fold-change vs cycle 0	1.03 ± 0.0537 fold-change vs cycle 0	–
ACTAGG	0.871 ± 0.0329 fold-change vs cycle 0	1.01 ± 0.0248 fold-change vs cycle 0	–
CAATGC	0.595 ± 0.019 fold-change vs cycle 0	0.673 ± 0.0218 fold-change vs cycle 0	0.807 ± 0.0224 fold-change vs cycle 0
CCTATA	1.35 ± 0.0444 fold-change vs cycle 0	1.4 ± 0.0411 fold-change vs cycle 0	–
TCTACA	1.24 ± 0.0179 fold-change vs cycle 0	1.33 ± 0.0358 fold-change vs cycle 0	1.29 ± 0.0644 fold-change vs cycle 0
AAGGAT	1.54 ± 0.0522 fold-change vs cycle 0	1.72 ± 0.118 fold-change vs cycle 0	–
CATGAA	1.36 ± 0.0383 fold-change vs cycle 0	1.4 ± 0.0692 fold-change vs cycle 0	–
AATCCT	1.47 ± 0.0694 fold-change vs cycle 0	1.58 ± 0.0929 fold-change vs cycle 0	–
ACGAGG	0.436 ± 0.0164 fold-change vs cycle 0	0.534 ± 0.018 fold-change vs cycle 0	0.618 ± 0.0579 fold-change vs cycle 0
AATACC	1.3 ± 0.0373 fold-change vs cycle 0	1.33 ± 0.0245 fold-change vs cycle 0	–
ATGTAG	1.34 ± 0.0549 fold-change vs cycle 0	1.41 ± 0.0727 fold-change vs cycle 0	–
AATTCA	2.33 ± 0.187 fold-change vs cycle 0	1.93 ± 0.125 fold-change vs cycle 0	1.77 ± 0.161 fold-change vs cycle 0
CACAGG	0.432 ± 0.00836 fold-change vs cycle 0	0.527 ± 0.0297 fold-change vs cycle 0	0.624 ± 0.0533 fold-change vs cycle 0

Sequence	binding signal (SALL4 ZFC4 WT (HT-SELEX))	binding signal [1]	binding signal [2]
AAGGCT	0.61 ± 0.0387 fold-change vs cycle 0	0.726 ± 0.0643 fold-change vs cycle 0	0.8372 ± 0.00507 fold-change vs cycle 0
GACACA	0.629 ± 0.04 fold-change vs cycle 0	0.754 ± 0.0153 fold-change vs cycle 0	0.837 ± 0.0392 fold-change vs cycle 0
AATCAG	1.32 ± 0.0871 fold-change vs cycle 0	1.38 ± 0.0901 fold-change vs cycle 0	–
ACATGT	1.28 ± 0.0279 fold-change vs cycle 0	1.4 ± 0.0207 fold-change vs cycle 0	–
AAACGA	1.06 ± 0.0291 fold-change vs cycle 0	–	–
AACTAG	1.31 ± 0.0615 fold-change vs cycle 0	1.4 ± 0.0768 fold-change vs cycle 0	–
CCAGTC	0.437 ± 0.0378 fold-change vs cycle 0	0.533 ± 0.0426 fold-change vs cycle 0	0.62 ± 0.0337 fold-change vs cycle 0
AGTCAG	0.822 ± 0.0342 fold-change vs cycle 0	0.958 ± 0.0579 fold-change vs cycle 0	–
AGGTAA	1.45 ± 0.0617 fold-change vs cycle 0	1.58 ± 0.118 fold-change vs cycle 0	–
CATTAG	1.317 ± 0.00537 fold-change vs cycle 0	1.45 ± 0.0172 fold-change vs cycle 0	1.39 ± 0.0502 fold-change vs cycle 0
AAAGCT	1.01 ± 0.0609 fold-change vs cycle 0	1.13 ± 0.0411 fold-change vs cycle 0	1.17 ± 0.0323 fold-change vs cycle 0
CACTCA	0.83 ± 0.0249 fold-change vs cycle 0	0.928 ± 0.0236 fold-change vs cycle 0	0.995 ± 0.0233 fold-change vs cycle 0
AACTGA	1.35 ± 0.0349 fold-change vs cycle 0	1.44 ± 0.0702 fold-change vs cycle 0	–
AAGGTA	1.42 ± 0.048 fold-change vs cycle 0	1.59 ± 0.0717 fold-change vs cycle 0	–
AGCATA	1.26 ± 0.0848 fold-change vs cycle 0	1.27 ± 0.0243 fold-change vs cycle 0	–
CAAGCA	0.6412 ± 0.00497 fold-change vs cycle 0	0.724 ± 0.0186 fold-change vs cycle 0	0.814 ± 0.0122 fold-change vs cycle 0
ACCCAT	0.847 ± 0.0456 fold-change vs cycle 0	0.916 ± 0.0414 fold-change vs cycle 0	0.954 ± 0.0193 fold-change vs cycle 0
GTAAAA	1.69 ± 0.0918 fold-change vs cycle 0	1.73 ± 0.0898 fold-change vs cycle 0	1.53 ± 0.125 fold-change vs cycle 0

Reference: paper PMC9838217, “Structure of SALL4 zinc finger domain reveals link between AT-rich DNA binding and Okihiro syndrome”
